An excerpt weighted towards active compounds, which were near 3% of everything screened.
ALOX15B inhib: qHTS Assay for Inhibitors of 15-hLO-2 (15-human lipoxygenase 2); Polyunsaturated fatty acid lipoxygenase ALOX15B (Homo sapiens), O15296; purified 15hLO-2, xylenol orange hydroperoxide absorbance; Potency, µM (series often up to 57.1 µM), inactives show top-dose activity change, negative = inhibition, usual class: inhibitors; 0.56% of 110,000 active; AID 881, 2007; note: potency is the fitted concentration of half-maximal effect; nearly all actives have a fitted effect of over 60% in size
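Screening format was qHTS against 50 nM purified 15hLO-2 in Hepes pH 7.5 with detergent. Activity follows hydroperoxide formation from 45 uM arachidonic acid, measured as 573:405 nm absorbance ratio of the ferric-xylenol orange complex.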
PNC inhibitor: High Content Assay for Compounds that inhibit the Assembly of the Perinucleolar Compartment; PC3M PTB-GFP, PNC prevalence imaging, 16 h; active compounds read low; activity change (PNC), negative = inhibition, % at 10 µM; 3.1% of 140,000 active; AID 2417, 2010;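 active = readout at or below -70, meaning at least 70% loss of cells showing the perinucleolar compartment, a nuclear body marking cancer cells; inconclusive = readout between -30 and a set limit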;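 note: plate controls were DMSO wells for no effect and camptothecin positive control wells for full effect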
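PC3M cells stably expressing PTB-GFP, 750–1000 cells/well, treated 16 h at 37 °C with compound (23 nl of library stock), in duplicate. After paraformaldehyde fixation and Hoechst stain, imaged at 20x; PNC prevalence scored by image analysis.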
ALOX12 inhib: qHTS Assay for Inhibitors of 12-hLO (12-human lipoxygenase) | Polyunsaturated fatty acid lipoxygenase ALOX12 (Homo sapiens), P18054 | purified 12-hLO, xylenol orange hydroperoxide absorbance | Potency, µM (series often up to 57.1 µM), inactives show at the top dose activity change, negative = inhibition, usual class: inhibitors | 0.12% of 150,000 active | AID 1452, 2008; note: potency is the fitted concentration of half-maximal effect; nearly all actives have a fitted effect of over 55% in size
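Purified human 12hLO (150 nM final) was preincubated with compounds for 15 min at room temperature in 25 mM Hepes pH 7.0, 0.01% Triton X-100, then reacted with 40 uM arachidonic acid for 30 min. Hydroperoxide was detected with ferrous iron/xylenol orange.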
IMPase cell inh: qHTS Assay for Identifying the Cell-Membrane Permeable IMPase Inhibitors | Inositol monophosphatase 1 (Rattus norvegicus), P97697 | CHO-M1 cells, IP1 accumulation, HTRF TR-FRET ratio | inhibition (IP1 accumulation), % at 46.1 µM | 120,000 tested, under 10 active | AID 901, 2007; active = well fitted curve in the direction sought with a large enough effect in the signal ratio, not every such curve was filed as active; inconclusive = small, poorly fitted or top-dose-only effect, or a change in a side signal; inactive = no such curve, though single readings can be large or run the other way; the % refers to the signal ratio;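 note: cells stimulated with carbachol in lithium chloride buffer; plate controls were DMSO basal wells for no effect and reference inhibitor wells for full effect; higher means more IMPase inhibition seen as more IP1 and lower FRET ratio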
Target sequence (P97697 whole entry, looked up): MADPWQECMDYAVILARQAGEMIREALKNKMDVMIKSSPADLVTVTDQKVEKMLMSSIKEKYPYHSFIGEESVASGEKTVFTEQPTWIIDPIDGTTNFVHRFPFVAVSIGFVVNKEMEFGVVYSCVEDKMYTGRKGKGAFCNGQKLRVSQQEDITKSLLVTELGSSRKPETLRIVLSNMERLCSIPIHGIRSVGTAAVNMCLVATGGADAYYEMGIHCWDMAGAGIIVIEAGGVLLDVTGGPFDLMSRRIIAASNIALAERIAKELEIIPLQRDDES
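CHO-M1 cells (CHO stably expressing M1 receptor), compound up to 46 uM final, stimulated with carbachol (50 uM as added) in buffer with 50mM LiCl, pH 7.4, 30 min at 37C. Cytosolic IP1 read by TR-FRET; AC50 from Hill fits.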
The depositor's hits bear a star; ? = inconclusive; / = not tested or not shown; [ ] = another dose, or the depositor's remark. Unless noted, calls come from the whole dose curve; as a rule, active = well fitted curve in the direction sought with a large enough effect; inconclusive = small, poorly fitted or top-dose-only effect, or another doubt; inactive = no such curve, though single readings can be large; an effect the other way counts as inactive or inconclusive. Unless noted, % is set by controls: 0 for no effect and ±100 for the full control effect.

SMILES	ALOX15B inhib	PNC inhibitor	ALOX12 inhib	IMPase cell inh
COc1cc(C(c2c(C)[nH][nH]c2=O)c2c(C)[nH][nH]c2=O)ccc1OC(C)C	/	-80.2*	-3.7%	-0.2
O=C(Cc1ccc(Cl)cc1)Nc1ccccc1CO	2.5%	-86.9*	-6.9%	-0.3
O=Cc1cn(CC(=O)N2CCCc3ccccc32)c2ccccc12	/	-100.0*	1.1%	0.2
O=C(c1ccc(Cn2cc(Cl)cn2)o1)N1CCN(Cc2ccc3c(c2)OCO3)CC1	4.7%	-106.6*	-21.6%	6.8
COc1ccccc1CN1CC(C(=O)N2CCN(c3ccc(F)cc3)CC2)CC1=O (configuration not stated)	5.9%	-98.5*	-3.0%	1.0
Cc1cc(=O)n2nc(N3CCCC(C(=O)N4CCN(c5ccccc5)CC4)C3)sc2n1 (configuration not stated)	-2.4%	-116.6*	-0.9%	6.7
Cc1cccc(N(CC(=O)NCc2ccccc2)S(C)(=O)=O)c1C	/	/	/	-1.7
C=CCNC(=S)NNC(=O)c1ccc(OCCCC)cc1	/	-121.7*	-2.5%	-9.5
CC1CCC(C(C)C)C(OCC(O)CN2CCOCC2)C1 (configuration not stated)	2.5%	-109.7*	2.7%	9.0
Cc1ccc(Cl)cc1N1CCN(C(=O)C2CCN(c3nnc(-n4cccc4)s3)CC2)CC1	-3.5%	?	-2.5%	8.6
CC(=O)/C(C#N)=C1\NC(=O)C(Cc2ccc(C)c(C)c2)S1 (configuration not stated)	2.0%	-107.5*	-20.4%	17.2
COc1cccc(NS(=O)(=O)c2cc(C)sc2C)c1	/	-100.0*	-5.2%	-3.8
CC(/C=C/C=C(C)/C=C/C(=O)O)=C\C=C\C=C(C)\C=C\C=C(C)\C=C\C(=O)O	?	/	-3.2%	/
Cc1ccc(Cc2nc(-c3cccnc3)no2)cc1	/	-27.2	-4.4%	/
Cc1onc(-c2c(F)cccc2Cl)c1C(=O)OCC(=O)NC(c1ccccc1)c1ccccc1	-6.9%	?	6.7%	10.2
O=C(NC(=S)Nc1ccc(N2CCOCC2)cc1)c1cccc([N+](=O)[O-])c1	/	4.6	0.6%	/
COc1cc(OC)nc(Oc2ccccc2C(=O)Oc2cccc(C)c2)n1	1.0%	31.9	-1.7%	-0.1
CCC(C)(C(=O)NC1CCCCC1)N(C)C(=O)c1ccccn1 (configuration not stated)	0.8%	-105.8*	2.2%	0.9
CS(=O)(=O)n1nc(C(=O)N2CCOCC2)nc1N	/	15.2	5.1%	/
Cc1cc(C)nc(N/N=C/C=C/c2ccccc2)n1	/	-104.0*	-1.7%	/
CN1CCN(c2ncncc2-c2ccccc2Cl)CC1	-6.7%	/	/	/
Cc1[nH]c(=O)c(C#N)c2c1CSC(C)(C)C2	-2.0%	-100.0*	-1.8%	4.1
CCCN1Cc2cccc(C(=O)Nc3ccc4c(c3)OCCO4)c2C1=O	-1.8%	-105.7*	1.6%	3.6
CNC(=O)[C@@]1(C)C=C[C@@H](Cc2ccccc2)N1C(=O)OC	12.9%	-95.8*	-0.4%	/
Nc1ccc(N2CCCCCC2)cc1	12.6µM*	?	-25.7%	3.9
SMILES	ALOX15B inhib	PNC inhibitor	ALOX12 inhib	IMPase cell inh
OC(c1cccs1)(c1cccs1)C1C[N+]2(CF)CCC1CC2 (configuration not stated)	-1.9%[11.4 µM]	-98.2*	-3.2%	16.0[1.84 µM]
Cc1ccc2[nH]c(=O)c(CN(Cc3nnnn3C3CCCC3)C3CCCCC3)cc2c1	-8.1%	-100.0*	-4.0%	1.5
Cc1cc(C)c(S(=O)(=O)NCCc2cc3cc(C)c(C)cc3[nH]c2=O)c(C)c1	/	/	/	3.9
COCCN1Cc2cccc(C(=O)Nc3cc(C)cc(C)c3)c2C1=O	4.4%	-85.0*	-2.7%	6.9
Cc1ccc(C(=O)Nc2ccc3c(c2)OCO3)o1	-11.8%	-21.0	-7.3%	1.6
Cc1ccc(OCC(=O)Nc2ccc(F)cc2)cc1C	/	-100.0*	0.8%	-8.7
Cc1ccc(/C=C/C(=O)Nc2cc(=O)n(C)c(=O)n2C)o1	/	-12.1	-1.4%	/
COc1ccc(N2CCN(C(=S)Nc3cc(C)cc(C)c3)CC2)cc1	-14.2%	-106.0*	-6.2%	-6.6
O=[N+]([O-])c1ccc(NC(=S)NCCc2ccccc2)cc1	/	-22.6	-2.6%	/
CCOc1ccccc1NC(=O)CN(CCc1ccccc1)S(=O)(=O)c1ccc(C)cc1	/	/	/	-3.8
O=S(=O)(c1ccc(-c2nnc(SCc3ccccc3)o2)cc1)N1CCCC1	-4.2%	2.9	-4.0%	-4.8
O=C(COC(=O)c1ccc2c(c1)C(=O)N(CCc1ccccc1)C2=O)Nc1ccc(OC(F)F)cc1	/	56.3	-0.2%	/
CCOc1ccc(-n2c(Cc3cc(=O)[nH]c(=O)[nH]3)nnc2SCC(=O)NC2CCCC2)cc1	-3.4%	-21.7	5.3%	2.7
CCCCCCC1CC(CC(=O)Nc2ccc([N+](=O)[O-])cc2)C(=O)O1 (configuration not stated)	/	-103.5*	0.8%	8.0
O=C(O)[C@@H]1[C@@H](C(=O)NCc2cccnc2)[C@@H]2C=C[C@@H]1O2	-7.1%[11.4 µM]	/	-2.8%[11.4 µM]	/
O=C(Nc1cccc(O)c1)N1CCOCC1	/	-100.0*	-3.4%	-7.3
COc1ccc(NC(=O)c2oc3cc(C)c(C)cc3c2C)c(OC)c1	/	6.6	4.3%	-5.8
CCN(CC(=O)Nc1c(C(=O)OC)[nH]c2ccc(C)cc12)c1ccc2c(c1)OCO2	-8.1%	-119.5*	-14.4%	13.7
CCCN(CCc1ccccc1)[C@H]1CCc2c(O)cccc2C1	19.1%	/	-7.9%	10.3
CCCN1Cc2cccc(C(=O)Nc3ccc4c(c3)OCO4)c2C1=O	-3.4%	11.4	-9.7%	22.8
O=C(/C=C/c1ccccc1Cl)N(Cc1ccc(Cl)cc1)C1CCS(=O)(=O)C1 (configuration not stated)	/	-98.2*	-2.5%	/
CC(C)CO[C@H](c1ccc2c(c1)OCO2)[C@H](C)Br	-8.2%[11.4 µM]	/	-10.1%[11.4 µM]	/
CCCn1c(SCC(=O)N2c3ccccc3CC2C)nnc1-c1ccco1 (configuration not stated)	/	-100.0*	-0.1%	8.8
Nc1ncnc2c1ncn2[C@@H]1O[C@H](COP(=O)(O)O)[C@@H](O)[C@@H]1O	8.9%[25.6 µM]	/	-0.5%[25.6 µM]	-9.4[20.6 µM]
S=C([S-])NCCNC(=S)[S-].[Zn+2]	?	/	-21.0%	/
CCOC(=O)C1=C(C)NC(SCC(=O)Nc2nc(C)cs2)=C(C#N)C1c1cccs1 (configuration not stated)	7.1%	-20.9	-25.5%	2.0
CCCn1nnc(NC(=O)c2cc(Br)cc(Br)c2OC)n1	-5.0%	-119.0*	-3.2%	8.3
CCCCCCCN1N=C(C)C(C(=O)c2ccccc2)C1=O (configuration not stated)	-5.2%	-84.8*	-18.8%	-3.6
CCCCc1nc2c(c3c1C[C@H](C)OC3)CN(S(=O)(=O)c1ccc(C#N)cc1)CC2	/	/	-0.4%[11.4 µM]	/

Assay outcomes (PubChem)
